Assay in all cases: DAPPL (digital affinity profiling via proximity ligation, sequencing); 10 mM Tris-HCl pH 7.5, 50 mM NaCl, 1 mM DTT, 4% glycerol, room temperature, 30 min; GST-TFs on glutathione beads, 16-mer random dsDNA library, 0.1% formaldehyde crosslink after washing; high values mean tight binding
One test addresses T1, FLI1 (Homo sapiens, UniProt Q01543 1-452).
T1 sequence: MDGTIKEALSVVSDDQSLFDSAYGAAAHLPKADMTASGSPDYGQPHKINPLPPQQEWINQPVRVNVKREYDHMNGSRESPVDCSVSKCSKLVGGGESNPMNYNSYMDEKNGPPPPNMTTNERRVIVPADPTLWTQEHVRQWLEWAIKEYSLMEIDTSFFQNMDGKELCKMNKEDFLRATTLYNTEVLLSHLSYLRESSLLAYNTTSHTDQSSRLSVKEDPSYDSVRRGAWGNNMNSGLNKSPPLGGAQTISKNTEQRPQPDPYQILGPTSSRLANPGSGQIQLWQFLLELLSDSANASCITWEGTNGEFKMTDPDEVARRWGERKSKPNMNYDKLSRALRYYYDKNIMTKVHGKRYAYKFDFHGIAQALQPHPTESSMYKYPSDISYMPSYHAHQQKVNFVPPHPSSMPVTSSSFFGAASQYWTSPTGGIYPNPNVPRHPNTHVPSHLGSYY
As to conditions: protein: recombinant; tags: N-terminal GST; dsDNA, one strand shown. In short, it runs like this:
(§1)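 The binding signal reported is, for every hexamer, its read frequency for a factor over its read frequency for the tag-only sample. Reads came from pools of yeast-expressed, GST-fused human transcription factors on glutathione beads, barcoded with DNA and mixed with that sample, which were incubated with 200 nmole of a random double-stranded 16-mer DNA library in Tris/NaCl/DTT/glycerol buffer at room temperature for 30 min. After washing, the pools were crosslinked with 0.1% formaldehyde, proximity-ligated with BsaI/T4 ligase for 1 h at 37 °C, PCR-amplified and sequenced on an Illumina NextSeq500.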

Another test concerns the target T2, ELK1 (Homo sapiens, UniProt P19419 1-428).
T2 sequence: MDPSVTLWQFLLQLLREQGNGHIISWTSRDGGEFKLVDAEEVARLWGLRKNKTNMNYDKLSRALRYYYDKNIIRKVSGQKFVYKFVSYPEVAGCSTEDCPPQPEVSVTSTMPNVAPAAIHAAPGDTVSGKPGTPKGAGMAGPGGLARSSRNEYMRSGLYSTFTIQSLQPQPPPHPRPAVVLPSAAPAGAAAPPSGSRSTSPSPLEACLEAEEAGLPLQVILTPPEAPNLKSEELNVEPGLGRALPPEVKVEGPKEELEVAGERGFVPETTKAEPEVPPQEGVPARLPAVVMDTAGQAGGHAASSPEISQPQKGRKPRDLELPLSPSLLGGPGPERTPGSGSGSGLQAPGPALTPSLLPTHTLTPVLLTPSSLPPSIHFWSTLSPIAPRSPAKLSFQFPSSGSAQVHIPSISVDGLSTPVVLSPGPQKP
The settings on record: protein: recombinant; tags: N-terminal GST; dsDNA, one strand shown. In short, it runs like this: as §1

A further test deals with T3, GABPA (Homo sapiens, UniProt Q06546 1-454).
T3 sequence: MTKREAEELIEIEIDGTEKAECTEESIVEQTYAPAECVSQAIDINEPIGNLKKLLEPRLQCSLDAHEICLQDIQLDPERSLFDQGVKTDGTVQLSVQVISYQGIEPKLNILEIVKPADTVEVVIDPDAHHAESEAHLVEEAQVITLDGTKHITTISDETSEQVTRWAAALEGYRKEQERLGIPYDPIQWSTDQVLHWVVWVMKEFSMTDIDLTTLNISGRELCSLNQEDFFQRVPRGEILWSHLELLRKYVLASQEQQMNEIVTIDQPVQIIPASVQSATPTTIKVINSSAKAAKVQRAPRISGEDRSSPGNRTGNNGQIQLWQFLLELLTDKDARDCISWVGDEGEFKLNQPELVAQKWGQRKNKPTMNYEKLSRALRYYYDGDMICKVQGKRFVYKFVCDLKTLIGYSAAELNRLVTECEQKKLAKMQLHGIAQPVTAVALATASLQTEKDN
The settings on record: protein: recombinant; tags: N-terminal GST; dsDNA, one strand shown. A digest of the protocol: as §1

The next test has as its target T4, ERG (Homo sapiens, UniProt P11308 1-479).
T4 sequence: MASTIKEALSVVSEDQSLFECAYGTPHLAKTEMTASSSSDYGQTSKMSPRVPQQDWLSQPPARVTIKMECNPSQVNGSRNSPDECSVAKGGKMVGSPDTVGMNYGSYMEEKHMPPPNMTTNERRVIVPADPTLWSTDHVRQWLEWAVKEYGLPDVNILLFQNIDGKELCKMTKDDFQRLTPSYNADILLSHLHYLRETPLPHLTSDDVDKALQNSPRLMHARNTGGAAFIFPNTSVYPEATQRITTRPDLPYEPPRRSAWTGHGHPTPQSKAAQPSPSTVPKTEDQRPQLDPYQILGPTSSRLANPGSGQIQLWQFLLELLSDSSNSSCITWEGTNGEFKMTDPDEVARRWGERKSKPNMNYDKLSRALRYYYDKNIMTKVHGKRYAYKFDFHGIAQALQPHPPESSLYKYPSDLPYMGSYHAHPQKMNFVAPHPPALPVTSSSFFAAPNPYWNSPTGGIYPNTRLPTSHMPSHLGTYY
As to conditions: protein: recombinant; tags: N-terminal GST; dsDNA, one strand shown. In short, it runs like this: as §1

In the next test the target is ELF1 (Homo sapiens, UniProt P32519 1-619). The settings on record: protein: recombinant; tags: N-terminal GST; dsDNA, one strand shown. A digest of the protocol: as §1
Another test has as its target T5, EHF (Homo sapiens, UniProt Q9NZC4 1-300).
T5 sequence: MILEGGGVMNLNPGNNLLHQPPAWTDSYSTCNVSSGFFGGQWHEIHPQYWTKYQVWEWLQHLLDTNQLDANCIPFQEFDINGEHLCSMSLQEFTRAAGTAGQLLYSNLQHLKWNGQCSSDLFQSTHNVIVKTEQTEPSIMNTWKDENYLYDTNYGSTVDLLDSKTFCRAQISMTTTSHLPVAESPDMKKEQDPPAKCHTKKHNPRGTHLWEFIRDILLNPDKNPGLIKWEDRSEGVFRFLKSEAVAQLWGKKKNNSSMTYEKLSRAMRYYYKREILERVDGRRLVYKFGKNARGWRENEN
As to conditions: protein: recombinant; tags: N-terminal GST; dsDNA, one strand shown. In short, it runs like this: as §1

The next test has as its target SPIB (Homo sapiens, UniProt Q01892 1-262). As to conditions: protein: recombinant; tags: N-terminal GST; dsDNA, one strand shown. A digest of the protocol:
as §1

The next test concerns the target T6, ELK3 (Homo sapiens, UniProt P41970 1-407).
T6 sequence: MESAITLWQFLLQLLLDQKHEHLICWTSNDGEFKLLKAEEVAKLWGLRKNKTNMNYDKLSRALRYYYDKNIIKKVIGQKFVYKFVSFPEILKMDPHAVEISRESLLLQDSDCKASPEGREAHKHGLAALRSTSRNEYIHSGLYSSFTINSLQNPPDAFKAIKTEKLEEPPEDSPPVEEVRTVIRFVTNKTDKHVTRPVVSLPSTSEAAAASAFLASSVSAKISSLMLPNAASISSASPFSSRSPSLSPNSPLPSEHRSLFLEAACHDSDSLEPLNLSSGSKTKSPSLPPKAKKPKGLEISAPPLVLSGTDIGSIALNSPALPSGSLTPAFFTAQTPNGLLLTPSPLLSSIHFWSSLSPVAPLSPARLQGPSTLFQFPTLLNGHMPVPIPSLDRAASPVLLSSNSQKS
As to conditions: protein: recombinant; tags: N-terminal GST; dsDNA, one strand shown. In short, it runs like this:
as §1

A further test has as its target T7, FEV (Homo sapiens, UniProt Q99581 1-238).
T7 sequence: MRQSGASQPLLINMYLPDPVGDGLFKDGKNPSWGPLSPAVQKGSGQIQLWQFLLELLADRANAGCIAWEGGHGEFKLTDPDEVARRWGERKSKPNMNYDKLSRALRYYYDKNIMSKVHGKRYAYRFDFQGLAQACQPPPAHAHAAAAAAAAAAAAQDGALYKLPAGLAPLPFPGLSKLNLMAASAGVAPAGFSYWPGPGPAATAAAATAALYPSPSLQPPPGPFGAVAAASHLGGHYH
As to conditions: protein: recombinant; tags: N-terminal GST; dsDNA, one strand shown. In short, it runs like this:
as §1

The next test concerns the target ETV5 (Homo sapiens, UniProt P41161 1-510). The settings on record: protein: recombinant; tags: N-terminal GST; dsDNA, one strand shown. In short, it runs like this: as §1
The target of a further test is HSF1 (Homo sapiens, UniProt Q00613 1-529). The settings on record: protein: recombinant; tags: N-terminal GST; chain copies: 3; dsDNA, one strand shown. A digest of the protocol: as §1
The target of a further test is T8, SPIC (Homo sapiens, UniProt Q8N5J4 1-248).
T8 sequence: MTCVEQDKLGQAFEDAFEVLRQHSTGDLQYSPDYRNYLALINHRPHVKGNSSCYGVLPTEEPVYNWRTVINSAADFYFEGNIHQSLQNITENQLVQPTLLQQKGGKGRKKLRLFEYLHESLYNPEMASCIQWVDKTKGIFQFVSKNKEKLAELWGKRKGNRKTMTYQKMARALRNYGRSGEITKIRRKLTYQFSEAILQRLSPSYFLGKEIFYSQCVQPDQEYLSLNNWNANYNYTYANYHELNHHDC
The settings on record: protein: recombinant; tags: N-terminal GST; dsDNA, one strand shown. A digest of the protocol: as §1

In a further test the target is ELF4 (Homo sapiens, UniProt Q99607 1-663). The settings on record: protein: recombinant; tags: N-terminal GST; dsDNA, one strand shown. In short, it runs like this:
as §1

The target in a further test is T9, ELK4 (Homo sapiens, UniProt P28324-2 1-405).
T9 sequence: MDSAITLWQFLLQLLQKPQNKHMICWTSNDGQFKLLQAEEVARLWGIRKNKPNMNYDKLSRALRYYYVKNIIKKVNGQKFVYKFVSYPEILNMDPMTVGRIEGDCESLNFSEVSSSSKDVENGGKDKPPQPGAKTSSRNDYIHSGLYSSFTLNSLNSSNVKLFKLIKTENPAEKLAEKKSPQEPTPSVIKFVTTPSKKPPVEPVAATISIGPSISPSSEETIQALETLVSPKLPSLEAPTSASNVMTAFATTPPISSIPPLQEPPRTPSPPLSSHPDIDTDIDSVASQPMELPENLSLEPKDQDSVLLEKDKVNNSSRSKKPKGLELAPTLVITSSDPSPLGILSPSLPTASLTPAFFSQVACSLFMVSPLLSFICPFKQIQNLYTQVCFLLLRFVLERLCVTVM
The settings on record: protein: recombinant; tags: N-terminal GST; dsDNA, one strand shown. In short, it runs like this: as §1

Another test addresses T10, ETV2 (Homo sapiens, UniProt O00321 1-342).
T10 sequence: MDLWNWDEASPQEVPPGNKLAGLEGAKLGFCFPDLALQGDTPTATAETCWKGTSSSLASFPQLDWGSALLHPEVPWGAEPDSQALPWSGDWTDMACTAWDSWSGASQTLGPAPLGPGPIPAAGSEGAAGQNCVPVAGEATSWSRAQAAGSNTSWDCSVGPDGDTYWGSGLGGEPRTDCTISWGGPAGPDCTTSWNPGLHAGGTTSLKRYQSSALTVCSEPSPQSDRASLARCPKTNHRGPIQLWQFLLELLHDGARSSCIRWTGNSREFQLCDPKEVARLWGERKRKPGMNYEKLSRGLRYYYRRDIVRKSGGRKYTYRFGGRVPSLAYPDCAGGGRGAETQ
As to conditions: protein: recombinant; tags: N-terminal GST; dsDNA, one strand shown. A digest of the protocol: as §1

Another test concerns the target ETV1 (Homo sapiens, UniProt P50549 1-477). The settings on record: protein: recombinant; tags: N-terminal GST; dsDNA, one strand shown. In short, it runs like this: as §1
The next test addresses SPI1 (Homo sapiens, UniProt P17947 1-270). The settings on record: protein: recombinant; tags: N-terminal GST; dsDNA, one strand shown. A digest of the protocol:
as §1

SPIB, sequence (Q01892 whole entry): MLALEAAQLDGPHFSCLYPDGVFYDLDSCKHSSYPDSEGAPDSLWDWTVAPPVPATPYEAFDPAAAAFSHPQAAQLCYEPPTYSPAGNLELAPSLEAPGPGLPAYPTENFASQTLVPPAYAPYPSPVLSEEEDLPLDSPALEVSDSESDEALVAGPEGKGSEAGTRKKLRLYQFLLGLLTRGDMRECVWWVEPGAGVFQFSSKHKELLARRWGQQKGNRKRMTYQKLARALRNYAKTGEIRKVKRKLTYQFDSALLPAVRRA
ETV5, sequence (P41161 whole entry): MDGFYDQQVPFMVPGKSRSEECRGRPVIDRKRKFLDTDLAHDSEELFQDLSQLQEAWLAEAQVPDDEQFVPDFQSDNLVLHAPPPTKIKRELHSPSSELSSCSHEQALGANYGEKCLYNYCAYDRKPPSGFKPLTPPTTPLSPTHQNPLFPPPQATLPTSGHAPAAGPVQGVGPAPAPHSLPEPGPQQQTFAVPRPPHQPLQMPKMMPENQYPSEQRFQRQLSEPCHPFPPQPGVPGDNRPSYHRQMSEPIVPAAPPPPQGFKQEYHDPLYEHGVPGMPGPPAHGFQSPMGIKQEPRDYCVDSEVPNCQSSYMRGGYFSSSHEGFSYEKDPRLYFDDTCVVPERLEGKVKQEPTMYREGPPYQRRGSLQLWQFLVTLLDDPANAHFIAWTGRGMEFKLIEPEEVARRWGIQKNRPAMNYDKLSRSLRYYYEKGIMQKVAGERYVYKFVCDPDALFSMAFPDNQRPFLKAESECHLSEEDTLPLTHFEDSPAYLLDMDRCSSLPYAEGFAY
ELF4, sequence (Q99607 whole entry): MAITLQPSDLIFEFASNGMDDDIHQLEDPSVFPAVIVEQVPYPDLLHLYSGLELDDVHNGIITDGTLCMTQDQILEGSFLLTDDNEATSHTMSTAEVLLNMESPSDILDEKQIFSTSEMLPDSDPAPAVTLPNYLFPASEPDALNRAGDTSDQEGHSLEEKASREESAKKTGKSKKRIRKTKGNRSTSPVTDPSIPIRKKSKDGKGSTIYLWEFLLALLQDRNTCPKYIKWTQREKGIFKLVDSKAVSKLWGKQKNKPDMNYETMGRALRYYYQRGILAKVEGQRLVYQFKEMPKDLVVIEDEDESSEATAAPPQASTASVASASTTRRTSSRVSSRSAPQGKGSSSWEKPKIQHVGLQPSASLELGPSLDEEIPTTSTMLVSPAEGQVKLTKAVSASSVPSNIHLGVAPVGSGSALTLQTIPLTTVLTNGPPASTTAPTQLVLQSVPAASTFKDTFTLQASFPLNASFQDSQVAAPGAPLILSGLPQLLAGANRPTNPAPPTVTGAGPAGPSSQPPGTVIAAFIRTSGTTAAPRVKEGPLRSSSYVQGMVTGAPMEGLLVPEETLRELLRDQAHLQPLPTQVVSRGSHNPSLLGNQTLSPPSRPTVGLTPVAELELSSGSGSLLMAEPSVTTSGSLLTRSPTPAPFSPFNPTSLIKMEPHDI
ETV1, sequence (P50549 whole entry): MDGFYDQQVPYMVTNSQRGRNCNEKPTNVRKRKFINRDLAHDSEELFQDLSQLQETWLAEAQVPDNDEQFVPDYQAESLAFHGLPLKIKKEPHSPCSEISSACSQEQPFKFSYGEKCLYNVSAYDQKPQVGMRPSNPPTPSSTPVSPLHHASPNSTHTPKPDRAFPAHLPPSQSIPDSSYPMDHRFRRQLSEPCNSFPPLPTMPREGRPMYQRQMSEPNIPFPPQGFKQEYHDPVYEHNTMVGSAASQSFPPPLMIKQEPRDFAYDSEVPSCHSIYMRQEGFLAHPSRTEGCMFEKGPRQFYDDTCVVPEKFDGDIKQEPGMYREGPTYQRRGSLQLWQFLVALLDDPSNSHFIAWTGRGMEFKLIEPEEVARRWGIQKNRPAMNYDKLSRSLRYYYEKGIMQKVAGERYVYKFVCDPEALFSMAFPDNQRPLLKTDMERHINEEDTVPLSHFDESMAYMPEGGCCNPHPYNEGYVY
HSF1, sequence (Q00613 whole entry): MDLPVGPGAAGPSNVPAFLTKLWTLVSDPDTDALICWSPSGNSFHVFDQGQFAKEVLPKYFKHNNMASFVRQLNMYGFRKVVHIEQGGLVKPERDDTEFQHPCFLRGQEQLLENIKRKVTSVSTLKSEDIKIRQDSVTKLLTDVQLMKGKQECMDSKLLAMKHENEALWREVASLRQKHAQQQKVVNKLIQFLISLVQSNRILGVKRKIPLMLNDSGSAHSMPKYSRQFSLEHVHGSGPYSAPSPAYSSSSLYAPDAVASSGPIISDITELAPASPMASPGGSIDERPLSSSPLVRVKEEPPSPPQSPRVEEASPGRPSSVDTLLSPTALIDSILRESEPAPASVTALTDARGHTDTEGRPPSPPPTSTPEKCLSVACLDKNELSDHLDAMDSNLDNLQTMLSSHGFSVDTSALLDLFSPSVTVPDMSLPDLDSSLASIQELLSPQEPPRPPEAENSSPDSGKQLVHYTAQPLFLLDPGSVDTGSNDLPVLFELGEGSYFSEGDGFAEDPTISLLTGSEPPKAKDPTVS
ELF1, sequence (P32519 whole entry): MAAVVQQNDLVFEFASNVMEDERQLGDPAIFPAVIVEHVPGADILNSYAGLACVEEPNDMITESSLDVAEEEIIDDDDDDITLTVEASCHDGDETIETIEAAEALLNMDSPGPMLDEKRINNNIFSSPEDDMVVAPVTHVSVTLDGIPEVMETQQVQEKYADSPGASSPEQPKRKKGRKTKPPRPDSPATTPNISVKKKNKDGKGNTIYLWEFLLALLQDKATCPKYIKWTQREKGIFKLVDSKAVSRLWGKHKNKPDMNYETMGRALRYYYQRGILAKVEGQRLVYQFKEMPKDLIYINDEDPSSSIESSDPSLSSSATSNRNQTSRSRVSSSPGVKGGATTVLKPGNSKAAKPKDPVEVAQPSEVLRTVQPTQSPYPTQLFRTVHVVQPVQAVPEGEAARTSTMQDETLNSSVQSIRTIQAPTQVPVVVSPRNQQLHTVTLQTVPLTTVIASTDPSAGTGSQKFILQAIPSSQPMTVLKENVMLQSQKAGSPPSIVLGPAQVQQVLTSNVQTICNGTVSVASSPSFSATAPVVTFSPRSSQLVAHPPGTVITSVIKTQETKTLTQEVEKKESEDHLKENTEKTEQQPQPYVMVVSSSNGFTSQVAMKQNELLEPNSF

Turning to CGACGA, the binding signal is 1.19 fold enrichment (6-mer frequency, TF over GST control) with FLI1; 1.03 fold enrichment (6-mer frequency, TF over GST control) with ELK1; 1.11 fold enrichment (6-mer frequency, TF over GST control) with GABPA; 1.18 fold enrichment (6-mer frequency, TF over GST control) in the test with ERG; 1.09 fold enrichment (6-mer frequency, TF over GST control) in the test with ELF1; 1.14 fold enrichment (6-mer frequency, TF over GST control) with EHF. Also, the binding signal is 1.2 fold enrichment (6-mer frequency, TF over GST control) in the test with SPIB; 1.2 fold enrichment (6-mer frequency, TF over GST control) with ELK3; 1.1 fold enrichment (6-mer frequency, TF over GST control) with FEV; 1.15 fold enrichment (6-mer frequency, TF over GST control) with ETV5; 1.16 fold enrichment (6-mer frequency, TF over GST control) in the test with HSF1; 1.2 fold enrichment (6-mer frequency, TF over GST control) in the test with SPIC. Further, the binding signal with ELF4 is 1.17 fold enrichment (6-mer frequency, TF over GST control); with ELK4, 1.08 fold enrichment (6-mer frequency, TF over GST control); with ETV2, 1.01 fold enrichment (6-mer frequency, TF over GST control); with ETV1 it was 1.07 fold enrichment (6-mer frequency, TF over GST control).
As for TTCACA, the binding signal is 1.27 fold enrichment (6-mer frequency, TF over GST control) with FLI1; 1.17 fold enrichment (6-mer frequency, TF over GST control) with ELK1; 1.23 fold enrichment (6-mer frequency, TF over GST control) with GABPA; 1.18 fold enrichment (6-mer frequency, TF over GST control) with ERG; 1.16 fold enrichment (6-mer frequency, TF over GST control) in the test with ELF1; 1.2 fold enrichment (6-mer frequency, TF over GST control) with EHF. The binding signal in the test with SPI1 was 1.08 fold enrichment (6-mer frequency, TF over GST control); with SPIB it was 1.25 fold enrichment (6-mer frequency, TF over GST control); with ELK3, 1.26 fold enrichment (6-mer frequency, TF over GST control); with FEV it was 1.17 fold enrichment (6-mer frequency, TF over GST control); with ETV5 it was 1.16 fold enrichment (6-mer frequency, TF over GST control); with HSF1 it was 1.04 fold enrichment (6-mer frequency, TF over GST control). In addition, the binding signal with SPIC is 1.08 fold enrichment (6-mer frequency, TF over GST control); with ELF4, 1.17 fold enrichment (6-mer frequency, TF over GST control); with ELK4 it was 1.28 fold enrichment (6-mer frequency, TF over GST control); with ETV2, 1.28 fold enrichment (6-mer frequency, TF over GST control); with ETV1 it was 1.25 fold enrichment (6-mer frequency, TF over GST control).
